In PubChem BioAssay (NCATS):
Several values for one entry are separate records, joined by “and”; a condition that tells them apart may be missing. Identical values can stand only once. Activity calls are given as the source filed them. Unless noted, the call rests on the fitted dose curve.

Columns and labels:
[1] = Cell Viability - BJ (AID 421); settings: BJ fibroblast viability, qHTS;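 further: potency means the concentration at half of the fitted maximal effect; cells exposed to compound for 40 hours at 37 °C before readout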
Summary of the method: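 Cytotoxicity as drop in intracellular ATP (CellTiter-Glo, 20 min RT) after 40 hr compound exposure of BJ fibroblasts at 37 °C. Titrations scaled between DMSO and 100 uM tamoxifen, Hill-fitted for AC50.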

[2] = Cell Viability - HepG2 (AID 433); settings: qHTS;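 further: potency means the concentration at half of the fitted maximal effect; potency for ATP loss meaning cytotoxicity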
Summary of the method: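 Read-out is luciferase-based quantitation of cellular ATP as a measure of viable HepG2 cells after 40 h treatment at 37 °C. Signal decrease is scaled between DMSO-only and 100 uM tamoxifen controls, with AC50 fitted by the Hill equation.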

[3] = Cell Viability - MRC5 (AID 434); settings: MRC5 lung fibroblast viability, qHTS;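 further: potency means the concentration at half of the fitted maximal effect; potency reflects cytotoxicity seen as loss of intracellular ATP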
Summary of the method: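 MRC5 normal human lung fibroblasts, 1500 cells/well, exposed to compound for 40 hr at 37 C. Cellular ATP was read by CellTiter-Glo luminescence; data normalized to DMSO and 100 uM tamoxifen, with AC50 from Hill fits.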

[4] = Cell Viability - N2a (AID 540; active means well fitted cell-killing curve with a large enough effect; inconclusive means small, poorly fitted or top-dose-only effect;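 further: plate controls were DMSO alone for no effect and tamoxifen control for full effect; nearly all actives have a fitted effect of over 45% in size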); settings: N2a mouse neuroblastoma cell viability; activity change, negative = cytotoxicity: at 92.2 µM (top of the series)
Summary of the method: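 First, 1500 N2a cells per well incubate 5 hr at 37 °C; next, compounds are added and incubated 40 hr at 37 °C; finally CellTiter-Glo is added and luminescence read after 20 min, with AC50 derived by Hill modeling.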

[5] = target: Estrogen receptor (Homo sapiens) (UniProt P03372); test: qHTS assay for small molecule antagonists of estrogen receptor alpha signaling (AID 588513; active means well fitted curve in the direction sought with a large enough effect in the signal ratio, with a control signal flat, not every such curve was filed as active; inconclusive means small, poorly fitted or top-dose-only effect, or effect the other way, or a change in a side signal; inactive means no such curve, though single readings can be large or run the other way; the % refers to the signal ratio; further: potency means the concentration at half of the fitted maximal effect); settings: ER-alpha-UAS-bla HEK293, beta-lactamase ratio, antagonist mode; series mostly up to 76.9 µM
Estrogen receptor (Homo sapiens), sequence (P03372 whole entry, looked up): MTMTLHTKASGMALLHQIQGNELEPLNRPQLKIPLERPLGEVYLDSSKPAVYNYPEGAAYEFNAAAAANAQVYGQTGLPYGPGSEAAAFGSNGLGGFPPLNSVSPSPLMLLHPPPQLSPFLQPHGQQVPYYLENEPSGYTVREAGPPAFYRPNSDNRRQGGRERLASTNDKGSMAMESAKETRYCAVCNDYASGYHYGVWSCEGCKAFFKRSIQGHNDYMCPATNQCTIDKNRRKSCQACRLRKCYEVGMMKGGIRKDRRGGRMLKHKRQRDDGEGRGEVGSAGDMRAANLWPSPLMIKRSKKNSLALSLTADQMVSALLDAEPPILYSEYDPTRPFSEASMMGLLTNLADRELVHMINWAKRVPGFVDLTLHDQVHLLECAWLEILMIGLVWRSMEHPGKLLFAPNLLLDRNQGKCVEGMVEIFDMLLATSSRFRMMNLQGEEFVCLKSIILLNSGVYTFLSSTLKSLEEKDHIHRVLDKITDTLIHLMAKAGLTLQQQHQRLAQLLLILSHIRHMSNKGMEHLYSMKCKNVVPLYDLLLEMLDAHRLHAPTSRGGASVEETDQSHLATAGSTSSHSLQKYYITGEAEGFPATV
Summary of the method: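 Fluorescence from CCF4 substrate after 2 h at room temperature gave reporter activity; cells had been exposed to compound and 0.5nM 17-beta-estradiol for 18 h at 37 C. Hill-equation fitting yielded IC50 and maximal response.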

[6] = target: Bile acid receptor (Homo sapiens) (UniProt Q96RI1); test: qHTS assay for small molecule agonists of farnesoid X receptor signaling (AID 588527); settings: HEK293T FXR-UAS-bla, beta-lactamase ratio, 16 h; stronger effect = higher value;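 further: 0% = vehicle basal and 100% = reference agonist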
Bile acid receptor (Homo sapiens), sequence (Q96RI1 whole entry, looked up): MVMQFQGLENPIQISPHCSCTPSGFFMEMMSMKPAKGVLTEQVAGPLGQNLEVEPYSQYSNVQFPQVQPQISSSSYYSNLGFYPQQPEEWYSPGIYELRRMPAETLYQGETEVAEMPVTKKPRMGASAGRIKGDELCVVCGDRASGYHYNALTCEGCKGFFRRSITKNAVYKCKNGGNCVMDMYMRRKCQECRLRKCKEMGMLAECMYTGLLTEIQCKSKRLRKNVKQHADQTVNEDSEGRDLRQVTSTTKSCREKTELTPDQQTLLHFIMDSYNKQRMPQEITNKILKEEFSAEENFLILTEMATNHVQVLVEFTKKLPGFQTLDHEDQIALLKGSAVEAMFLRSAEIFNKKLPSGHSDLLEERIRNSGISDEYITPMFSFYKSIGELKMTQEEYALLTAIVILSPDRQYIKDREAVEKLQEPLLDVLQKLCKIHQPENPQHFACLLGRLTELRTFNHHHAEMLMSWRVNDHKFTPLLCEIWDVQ
Summary of the method: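 Agonist-mode beta-lactamase reporter in GeneBLAzer FXR-UAS-bla HEK293T cells, titration up to 92 uM, 16 h exposure at 37 C, CCF4 fluorescence. Response scaled to DMSO (0%) and 100 uM chenodeoxycholic acid (100%), then Hill-fitted for EC50 and efficacy.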

[7] = target: Glucocorticoid receptor (Homo sapiens) (UniProt P04150); test: qHTS assay for small molecule agonists of glucocorticoid receptor signaling (AID 588532; active means well fitted curve in the direction sought with a large enough effect in the signal ratio, with a control signal flat; inconclusive means small, poorly fitted or top-dose-only effect, or a change in a side signal; inactive means no such curve, though single readings can be large or run the other way; the % refers to the signal ratio;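 further: 100% = dexamethasone at 0.1 µM and 0% = DMSO only wells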); settings: HeLa MMTV-bla, beta-lactamase ratio, agonist, 18 h; stronger effect = higher value; percent of dexamethasone control, DMSO zero
Glucocorticoid receptor (Homo sapiens), sequence (P04150 whole entry, looked up): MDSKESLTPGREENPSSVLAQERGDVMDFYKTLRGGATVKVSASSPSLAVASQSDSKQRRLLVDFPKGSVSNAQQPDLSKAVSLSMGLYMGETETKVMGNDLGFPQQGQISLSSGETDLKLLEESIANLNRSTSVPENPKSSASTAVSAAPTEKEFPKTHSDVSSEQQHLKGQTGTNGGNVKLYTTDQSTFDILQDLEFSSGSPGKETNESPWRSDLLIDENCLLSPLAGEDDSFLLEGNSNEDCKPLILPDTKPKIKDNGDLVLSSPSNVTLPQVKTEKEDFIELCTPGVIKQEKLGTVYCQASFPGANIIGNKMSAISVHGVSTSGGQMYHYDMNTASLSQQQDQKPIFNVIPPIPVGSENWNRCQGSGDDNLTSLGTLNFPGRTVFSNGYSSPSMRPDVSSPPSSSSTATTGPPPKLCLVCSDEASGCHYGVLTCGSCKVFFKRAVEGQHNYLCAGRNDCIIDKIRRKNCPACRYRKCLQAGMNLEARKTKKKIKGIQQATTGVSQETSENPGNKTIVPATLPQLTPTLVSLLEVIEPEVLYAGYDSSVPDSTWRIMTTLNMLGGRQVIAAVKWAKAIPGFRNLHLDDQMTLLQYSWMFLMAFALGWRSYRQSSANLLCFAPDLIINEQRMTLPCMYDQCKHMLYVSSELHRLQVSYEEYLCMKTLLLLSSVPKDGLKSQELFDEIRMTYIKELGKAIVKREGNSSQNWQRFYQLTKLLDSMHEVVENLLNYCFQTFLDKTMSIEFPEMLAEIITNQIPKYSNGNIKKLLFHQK
Summary of the method: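 MMTV-bla HeLa beta-lactamase reporter cells in 1% charcoal/dextran FBS medium, compounds up to 92 uM for 18 h at 37 C, CCF4 readout; normalized to 0.1 uM dexamethasone (100%), EC50 and efficacy from Hill fits.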

[8] = target: Glucocorticoid receptor (Homo sapiens) (UniProt P04150); test: qHTS assay for small molecule antagonists of glucocorticoid receptor signaling (AID 588533; active means well fitted inhibition curve with a large enough effect in the signal ratio, with a control signal flat, not every such curve was filed as active; inconclusive means small, poorly fitted or top-dose-only effect, or effect the other way, or a change in a side signal; the % refers to the signal ratio; further: on the % scale 0 is the no-effect control and ±100 the full control effect); settings: HeLa MMTV-bla, GRE beta-lactamase ratio, antagonist mode, 18 h; series mostly up to 76.8 µM
Summary of the method: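 Antagonist-mode qHTS: compound titrations added to GRE-bla HeLa cells, then dexamethasone 2 nM final; 18 h, 37 C. CCF4 FRET fluorescence normalized to dexamethasone and DMSO; IC50 from Hill fit.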

[9] = target: Peroxisome proliferator-activated receptor gamma (Homo sapiens) (UniProt P37231); test: qHTS assay for small molecule agonists of peroxisome proliferator-activated receptor gamma signaling (AID 588536; active means well fitted curve in the direction sought with a large enough effect in the signal ratio, with a control signal flat, not every such curve was filed as active; inconclusive means small, poorly fitted or top-dose-only effect, or effect the other way, or a change in a side signal; inactive means no such curve, though single readings can be large or run the other way; the % refers to the signal ratio;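 further: 0% = DMSO basal wells and 100% = rosiglitazone at 2 µM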); settings: HEK293 PPARg-UAS-bla, beta-lactamase ratio, 16 h, percent of rosiglitazone response, DMSO as zero; series mostly up to 76.7 µM
Peroxisome proliferator-activated receptor gamma (Homo sapiens), sequence (P37231 whole entry, looked up): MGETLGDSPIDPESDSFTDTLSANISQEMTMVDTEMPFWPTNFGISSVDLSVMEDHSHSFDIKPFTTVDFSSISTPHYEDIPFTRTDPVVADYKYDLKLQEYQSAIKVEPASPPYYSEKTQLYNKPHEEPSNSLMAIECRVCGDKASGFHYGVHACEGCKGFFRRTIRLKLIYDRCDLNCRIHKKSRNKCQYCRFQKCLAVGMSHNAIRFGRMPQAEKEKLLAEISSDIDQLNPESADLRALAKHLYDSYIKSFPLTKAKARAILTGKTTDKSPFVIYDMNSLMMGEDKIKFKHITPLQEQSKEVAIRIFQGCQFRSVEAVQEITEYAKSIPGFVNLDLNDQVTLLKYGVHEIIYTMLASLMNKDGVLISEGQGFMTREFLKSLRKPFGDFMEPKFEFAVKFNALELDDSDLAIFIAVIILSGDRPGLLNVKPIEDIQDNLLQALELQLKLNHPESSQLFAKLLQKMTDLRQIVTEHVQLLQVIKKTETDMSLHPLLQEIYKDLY
Summary of the method: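 Ratiometric blue/green fluorescence (405 nm excitation; 460 and 530 nm emission) from CCF4-loaded HEK293 reporter cells serves as signal. Exposure to test compounds lasts 16 h at 37 C in medium containing 1% charcoal/dextran-treated serum.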

[10] = target: Thyroid hormone receptor beta (Homo sapiens) (UniProt P10828); test: qHTS assay for small molecule agonists of thyroid hormone receptor beta signaling (AID 588545); settings: TR-UAS-bla GripTite HEK 293, beta-lactamase ratio, agonist mode, 18 h; series mostly up to 76.7 µM
Thyroid hormone receptor beta (Homo sapiens), sequence (P10828 whole entry, looked up): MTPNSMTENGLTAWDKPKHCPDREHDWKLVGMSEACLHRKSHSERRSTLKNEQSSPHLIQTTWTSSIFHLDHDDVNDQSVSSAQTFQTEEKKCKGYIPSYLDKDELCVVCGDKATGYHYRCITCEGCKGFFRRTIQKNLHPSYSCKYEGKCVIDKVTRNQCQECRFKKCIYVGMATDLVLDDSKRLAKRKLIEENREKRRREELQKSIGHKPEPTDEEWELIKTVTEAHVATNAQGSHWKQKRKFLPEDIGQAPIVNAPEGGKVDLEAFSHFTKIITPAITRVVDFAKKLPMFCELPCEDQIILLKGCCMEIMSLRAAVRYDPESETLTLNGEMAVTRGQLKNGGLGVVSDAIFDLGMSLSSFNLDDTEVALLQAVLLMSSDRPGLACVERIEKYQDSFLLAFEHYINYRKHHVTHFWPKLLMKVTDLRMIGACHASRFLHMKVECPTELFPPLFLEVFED
Summary of the method: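 Cells (2500/well) were seeded, incubated 4 hrs at 37 C, dosed with a compound series, incubated 18 hrs, loaded with CCF4 dye for 2 hrs at RT, then read for fluorescence. Data were scaled between DMSO (0%) and 10 nM T3 (100%).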

[11] = qHTS assay for small molecule agonists of the antioxidant response element (ARE) signaling pathway (AID 651741; active means well fitted activation curve with a large enough effect in the signal ratio; inconclusive means small, poorly fitted or top-dose-only effect, or effect the other way, or a change in a side signal; the % refers to the signal ratio; further: potency means the concentration at half of the fitted maximal effect; on activation: % of control where 0% means no effect); settings: HepG2 ARE-bla reporter, beta-lactamase FRET ratio, 16 h; series mostly up to 96 µM
Summary of the method: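 HepG2 ARE-bla cells plated at 2,000 cells/well and incubated 5 h at 37 C/5% CO2 received 23 nL compound in DMSO. After 16 h at 37 C, LiveBLAzer B/G FRET substrate was applied for 2 h at room temperature and fluorescence read.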

[12] = target: Peroxisome proliferator-activated receptor gamma (Homo sapiens) (UniProt P37231); test: qHTS assay for small molecule antagonists of peroxisome proliferator-activated receptor gamma signaling (AID 588537; active means well fitted inhibition curve with a large enough effect in the signal ratio, with a control signal flat, not every such curve was filed as active; inconclusive means small, poorly fitted or top-dose-only effect, or effect the other way, or a change in a side signal; the % refers to the signal ratio;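 further: reporter cells co-stimulated with 50 nM rosiglitazone agonist during compound treatment; % of control where 0% means no effect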); settings: HEK293 PPARg-UAS-bla, beta-lactamase ratio, antagonist mode; series mostly up to 76.8 µM
Summary of the method: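 Step one: plate 3000 HEK293 UAS-bla cells per well in medium with 1% stripped serum and hold 6-6.5 h at 37 C. Step two: add compound and 50 nM agonist for 16 h. Step three: CCF4 loading, fluorescence read.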

[13] = target: Vitamin D3 receptor (Homo sapiens) (UniProt P11473); test: qHTS assay for small molecule antagonists of vitamin D receptor signaling (AID 588541); settings: HEK293T VDR-UAS-bla, beta-lactamase ratio, antagonist mode; series mostly up to 76.7 µM;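 further: receptor activated by calcitriol during compound treatment; on the % scale 0 is the no-effect control and ±100 the full control effect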
Vitamin D3 receptor (Homo sapiens), sequence (P11473 whole entry, looked up): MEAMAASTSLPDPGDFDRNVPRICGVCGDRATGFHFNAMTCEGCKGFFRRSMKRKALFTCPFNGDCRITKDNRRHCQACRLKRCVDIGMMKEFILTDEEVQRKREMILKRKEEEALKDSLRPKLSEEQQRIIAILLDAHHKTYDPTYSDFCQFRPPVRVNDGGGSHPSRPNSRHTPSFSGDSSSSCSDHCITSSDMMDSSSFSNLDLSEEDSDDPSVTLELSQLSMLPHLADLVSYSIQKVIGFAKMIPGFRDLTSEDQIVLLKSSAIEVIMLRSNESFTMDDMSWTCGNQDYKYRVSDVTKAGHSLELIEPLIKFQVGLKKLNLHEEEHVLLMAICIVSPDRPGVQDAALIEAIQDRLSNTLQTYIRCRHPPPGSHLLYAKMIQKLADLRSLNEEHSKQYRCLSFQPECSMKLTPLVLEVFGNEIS
Summary of the method: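 VDR-UAS-bla HEK293T cells in 2% charcoal-stripped FBS were stimulated with 1-alpha,25-dihydroxyvitamin D3 (3 nM final) plus compound for 16 h at 37 C. The beta-lactamase CCF4 readout was normalized to 50 nM agonist and DMSO, and Hill fits gave IC50.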

[14] = qHTS assay for small molecule activators of the p53 signaling pathway (AID 651743; active means well fitted activation curve with a large enough effect in the signal ratio, not every such curve was filed as active; inconclusive means small, poorly fitted or top-dose-only effect, or a change in a side signal; the % refers to the signal ratio; further: % of control where 0% means no effect); settings: HCT-116 p53RE-bla, beta-lactamase FRET ratio, 16 h; activation: stronger effect = higher value
Summary of the method: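 HCT-116 p53RE-bla, 4,000 cells/well; 5 h settle; cpd/DMSO 16 h, 37 C; LiveBLAzer B/G 2 h RT; fluorescence intensity.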

[15] = qHTS assay for small molecule disruptors of the mitochondrial membrane potential - 1 hr assay (AID 651754); settings: series mostly up to 92.2 µM; further: nearly all actives have a fitted effect of over 35% in size; further: potency means the concentration at half of the fitted maximal effect
Summary of the method: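 Steps: seed HepG2 cells and let attach overnight; pin-transfer compound or vehicle; incubate 1 hr at 37C; add Mito-MPS dye for 30 min; read two-channel fluorescence for monomer and aggregate forms.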

[16] = MultiTox-Fluor Cytotoxicity Assay - LYMP1-001 - Live Cells (AID 947; active means well fitted cell-killing curve with a large enough effect; inconclusive means small, poorly fitted or top-dose-only effect;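 further: 0% = DMSO only and full inhibition = tetraoctylammonium bromide control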); settings: LYMP1-001 lymphoblastoid cells, live-cell protease fluorescence viability; series mostly up to 92.2 µM
[17] = target: Peroxisome proliferator-activated receptor delta (Homo sapiens) (UniProt Q03181); test: qHTS assay for small molecule agonists of peroxisome proliferator-activated receptor delta signaling (AID 588534); settings: HEK293T PPARdelta-UAS-bla, beta-lactamase ratio, 18 h; series mostly up to 76.7 µM;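 further: 0% = DMSO basal wells and 100% = positive control agonist at 10 µM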
Peroxisome proliferator-activated receptor delta (Homo sapiens), sequence (Q03181 whole entry, looked up): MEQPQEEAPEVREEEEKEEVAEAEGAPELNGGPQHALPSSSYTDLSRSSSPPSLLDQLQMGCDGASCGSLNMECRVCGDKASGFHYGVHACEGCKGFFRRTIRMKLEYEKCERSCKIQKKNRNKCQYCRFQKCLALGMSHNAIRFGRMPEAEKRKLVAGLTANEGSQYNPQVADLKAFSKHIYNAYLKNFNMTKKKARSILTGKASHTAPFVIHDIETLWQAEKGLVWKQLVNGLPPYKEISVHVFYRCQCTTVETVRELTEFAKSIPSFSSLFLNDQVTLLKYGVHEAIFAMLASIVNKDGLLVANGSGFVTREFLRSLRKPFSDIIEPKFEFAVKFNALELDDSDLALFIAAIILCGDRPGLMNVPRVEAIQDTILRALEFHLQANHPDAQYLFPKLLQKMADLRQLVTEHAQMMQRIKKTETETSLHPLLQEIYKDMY
Summary of the method: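 Reporter cells were plated and held 5 hrs at 37 C before compounds were added. After 18 hrs at 37 C, CCF4 dye was loaded for 2 hrs at RT and fluorescence measured.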

[18] = qHTS assay for small molecule antagonists of peroxisome proliferator-activated receptor delta signaling (AID 588535; active means well fitted inhibition curve with a large enough effect in the signal ratio, with a control signal flat, not every such curve was filed as active; inconclusive means small, poorly fitted or top-dose-only effect, or effect the other way, or a change in a side signal; inactive means no such curve, though single readings can be large or run the other way; the % refers to the signal ratio;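 on max response: cells co-treated with a PPAR-delta agonist as stimulator during compound exposure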); settings: HEK293T PPARd-UAS-bla, beta-lactamase FRET ratio, 18 h; 460 nm channel
Summary of the method: (§1)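 Cells were seeded at 4000 per well in assay medium containing 2% charcoal/dextran FBS and held 5 hrs at 37 C. Compounds were then added for 18 hrs. CCF4 substrate was applied for 2 hrs at room temperature before fluorescence reading.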

[19] = target: Thyroid hormone receptor beta (Homo sapiens) (UniProt P10828); test: qHTS assay for small molecule antagonists of thyroid hormone receptor beta signaling (AID 588547; active means well fitted inhibition curve with a large enough effect in the signal ratio, with a control signal flat, not every such curve was filed as active; inconclusive means small, poorly fitted or top-dose-only effect, or effect the other way, or a change in a side signal; the % refers to the signal ratio;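 further: cells stimulated with 0.4 nM T3 agonist during compound exposure; on the % scale 0 is the no-effect control and ±100 the full control effect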); settings: TR-UAS-bla HEK293, beta-lactamase ratio, antagonist mode, 18 h
Summary of the method: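 TR-UAS-bla GripTite HEK293 cells in 2% charcoal/dextran FBS medium; compounds 0.59 nM to 92 uM with T3 at 0.4nM final, 18 h at 37 C. Beta-lactamase read by CCF4 fluorescence (460/530 nm); Hill fits gave IC50 and efficacy.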

[20] = target: Peroxisome proliferator-activated receptor delta (Homo sapiens) (UniProt Q03181); test: qHTS assay for small molecule antagonists of peroxisome proliferator-activated receptor delta signaling (AID 588535); settings: HEK293T PPARd-UAS-bla, beta-lactamase FRET ratio, 18 h; series mostly up to 76.7 µM;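 on max response: cells co-treated with a PPAR-delta agonist as stimulator during compound exposure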
Summary of the method: as §1

N#CC(Cl)(Cl)Cl
inactive: Potency [1] > 92 µM | Potency [2] > 92 µM | Potency [3] > 92 µM | Potency [4] | Potency [5] | activation [6] -1.65% | activation [7] 5.98% | outcome [8] | outcome [9] | Potency [10] | Potency [11]

CN1CSC(=S)N(C)C1
inactive: Potency [1] > 92 µM | Potency [2] > 92 µM | Potency [3] > 92 µM | Potency [5] | activation [6] 0.811% and -0.41% | activation [7] 6.16% | outcome [9] | Potency [12] | outcome [13] | Potency [10] | activation [14] 0.178% and -0.711% | Potency [15]
active: Potency [11] 42.2 µM and 27.3 µM

O=[N+]([O-])c1c(Cl)c(Cl)c(Cl)c(Cl)c1Cl
active: Potency [11] 37.6 µM and 24.3 µM
0.973%: max response [18]
inactive: Potency [1] > 92 µM | Potency [2] > 92 µM | Potency [3] > 92 µM | Potency [4] | outcome [16] | Potency [5] | activation [7] -3.84% and -0.795% | outcome [8] | outcome [17] | outcome [13] | Potency [10] | activity change % (negative = inhibition) [19] 14.8% | activation [14] -1.05% and 4.15%

CCCCC(CC)COC(=O)c1ccc(C(=O)OCC(CC)CCCC)c(C(=O)OCC(CC)CCCC)c1 (centres undefined)
inactive: Potency [1] > 92 µM | Potency [2] > 92 µM | Potency [3] > 92 µM | Potency [4] | outcome [16] | activation [7] -5.8% | outcome [8] | outcome [9] | outcome [13] | Potency [10] | Potency [11] | activation [14] -1.5%

Nc1ccc([N+](=O)[O-])cc1N
inactive: Potency [1] > 92 µM | Potency [2] > 92 µM | Potency [4] | outcome [17] | outcome [20] | outcome [9] | Potency [12] | outcome [13] | Potency [10] | activity change % (negative = inhibition) [19] 8.39% and -11.3% | activation [14] -2.47%
3.68%: max response [18]
active: Potency [11] 3.76 µM and 2.73 µM

CCN(N=O)C(N)=O
inactive: Potency [1] > 92 µM | Potency [2] > 92 µM | Potency [3] > 92 µM | Potency [4] | outcome [16] | Potency [5] | activation [6] -1.35% | activation [7] -3.98% | outcome [17] | outcome [9] | Potency [12] | Potency [10] | activity change % (negative = inhibition) [19] 18.5% | activation [14] 0.306% | Potency [15]
-10.7%: max response [18]

C=CCCC#N
inactive: Potency [1] > 92 µM | Potency [3] > 92 µM | outcome [16] | Potency [5] | activation [6] -0.315% | activation [7] -1.36% | outcome [17] | outcome [9] | outcome [13] | Potency [10] | activity change % (negative = inhibition) [19] 9.59% | activation [14] -2.14% | Potency [15]

O=C(O)C(Br)Br
inactive: Potency [1] > 92 µM | Potency [2] > 92 µM | Potency [3] > 92 µM | Potency [4] | outcome [16] | Potency [5] | activation [6] -1.44% | outcome [9] | Potency [12] | outcome [13] | activation [14] 6.12% | Potency [15]
active: Potency [11] 2.98 µM

Nc1cc(Cl)cc(C(=O)O)c1Cl
inactive: Potency [1] > 92 µM | outcome [17] | outcome [9] | Potency [12] | outcome [13] | activation [14] -3.99% and 3.61% | Potency [15]
-17.7% and 9.43%: max response [18]

C(CCOCC1CO1)COCC1CO1 (centres undefined)
-10%: max response [18]
inactive: Potency [1] > 92 µM | Potency [2] > 92 µM | Potency [3] > 92 µM | outcome [16] | Potency [5] | activation [6] -2.57% | activation [7] -0.372% | outcome [8] | outcome [17] | outcome [20] | outcome [13] | activation [14] 15.9% | Potency [15]
active: Potency [11] 66.8 µM

CN(C)c1ccc(N)cc1
active: Potency [1] 28.3 µM | activity change, negative = cytotoxicity [4] -109% | Potency [5] 31.6 µM [inconclusive] | Potency [11] 33.5 µM | Potency [15] 29.8 µM
inactive: Potency [2] > 92 µM | outcome [17] | outcome [20] | outcome [9] | Potency [12] | outcome [13] | Potency [10] | activity change % (negative = inhibition) [19] 8.59% | activation [14] -3.55%
-7.4%: max response [18]

CN(C)c1ccc(N(C)C)cc1
active: Potency [11] 42.2 µM
inactive: Potency [1] > 92 µM | Potency [2] > 92 µM | Potency [5] | activation [7] 1.15% | outcome [9] | Potency [12] | Potency [10] | activity change % (negative = inhibition) [19] -0.335% | activation [14] 1.85% | Potency [15]

O=[N+]([O-])c1ccccc1CCl
-16.6%: max response [18]
inactive: Potency [1] > 92 µM | Potency [4] | Potency [5] | activation [6] -1.64% | activation [7] 1.82% | outcome [17] | outcome [9] | Potency [12] | outcome [13] | Potency [10] | activity change % (negative = inhibition) [19] 8.81% | activation [14] -1.05% | Potency [15]
